For 40 sequences, binding signal results are on record in PMC5700166.

One assay concerns the target T1, GST-Ap-NF-kB RHD (Exaiptasia pallida (Aiptasia), UniProt A0A913YAJ5 2-422).
T1 sequence: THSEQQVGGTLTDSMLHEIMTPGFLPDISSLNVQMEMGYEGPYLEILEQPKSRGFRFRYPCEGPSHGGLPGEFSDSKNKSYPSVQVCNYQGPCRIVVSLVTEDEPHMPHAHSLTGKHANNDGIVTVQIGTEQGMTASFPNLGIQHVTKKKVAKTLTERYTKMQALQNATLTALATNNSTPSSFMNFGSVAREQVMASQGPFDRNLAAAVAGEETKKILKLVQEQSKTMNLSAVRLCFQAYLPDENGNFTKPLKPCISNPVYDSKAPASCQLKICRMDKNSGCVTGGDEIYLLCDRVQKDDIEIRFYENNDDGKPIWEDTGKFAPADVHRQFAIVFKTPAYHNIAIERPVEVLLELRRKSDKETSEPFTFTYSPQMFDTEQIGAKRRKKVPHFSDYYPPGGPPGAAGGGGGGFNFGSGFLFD
Kind of assay: protein-binding microarray (PBM); PBM: ~300 nM protein, 6 mM HEPES pH 7.8, 80 mM KCl, 0.5 mM EDTA, 0.5 mM EGTA, 6% glycerol, 35 ng/ul poly-dIdC, 1% milk, 1 h, room temperature; Ap Aiptasia and Nv Nematostella (sea anemones) / Co Capsaspora / Aq Amphimedon (sponge) / Dm Drosophila / Hu human; RHD is the Rel homology domain; high values mean tight binding. As to conditions: dsDNA, one strand shown.
Regarding “CCGATTAACATCAGAAATTTACCTGATGTTAATCGGGTCTTGATTCGCTTGACGCTGCTG”, the binding signal is 1.1 z-score.
The sequence “CCGATTAACATCAGGGCATTACCTGATGTTAATCGGGTCTTGATTCGCTTGACGCTGCTG” returned a binding signal of 1.29 z-score.
For the sequence “CCGATTAACATCAAGGGAAGCCCTGATGTTAATCGGGTCTTGATTCGCTTGACGCTGCTG”, the binding signal amounted to 2.12 z-score.
“CCGATTAACATCAGGAATCACCCTGATGTTAATCGGGTCTTGATTCGCTTGACGCTGCTG” registered a binding signal of 2.46 z-score.
In the case of “CCGATTAACATCAAAAAATACCATGATGTTAATCGGGTCTTGATTCGCTTGACGCTGCTG”, the binding signal was 1.11 z-score.
“CCGATTAACATCAAGGGGGTCCCTGATGTTAATCGGGTCTTGATTCGCTTGACGCTGCTG” registered a binding signal of 5.89 z-score.
With “CCGATTAACATCAGGGAGTTCCATGATGTTAATCGGGTCTTGATTCGCTTGACGCTGCTG”, the binding signal was found to be 2.73 z-score.
Same read-out and setting: under “CCGATTAACATCATGAAGACCCCTGATGTTAATCGGGTCTTGATTCGCTTGACGCTGCTG” stands 2.6 z-score; under “CCGATTAACATCAGGGACCGCCCTGATGTTAATCGGGTCTTGATTCGCTTGACGCTGCTG”, 4.16 z-score.
The same measure, in the same setting: under “CCGATTAACATCACGGGTTTTTCTGATGTTAATCGGGTCTTGATTCGCTTGACGCTGCTG” stands 3.7 z-score.
As for “CCGATTAACATCAGGAAGTCCCATGATGTTAATCGGGTCTTGATTCGCTTGACGCTGCTG”, the binding signal is 4.82 z-score.
In the case of “CCGATTAACATCAGGCGAGTCCCTGATGTTAATCGGGTCTTGATTCGCTTGACGCTGCTG”, the binding signal worked out at 3.13 z-score.

The target in another assay is T2, GST-Nv-NF-kB (Cys allele) (Nematostella vectensis, UniProt E5G601 2-411).
T2 sequence: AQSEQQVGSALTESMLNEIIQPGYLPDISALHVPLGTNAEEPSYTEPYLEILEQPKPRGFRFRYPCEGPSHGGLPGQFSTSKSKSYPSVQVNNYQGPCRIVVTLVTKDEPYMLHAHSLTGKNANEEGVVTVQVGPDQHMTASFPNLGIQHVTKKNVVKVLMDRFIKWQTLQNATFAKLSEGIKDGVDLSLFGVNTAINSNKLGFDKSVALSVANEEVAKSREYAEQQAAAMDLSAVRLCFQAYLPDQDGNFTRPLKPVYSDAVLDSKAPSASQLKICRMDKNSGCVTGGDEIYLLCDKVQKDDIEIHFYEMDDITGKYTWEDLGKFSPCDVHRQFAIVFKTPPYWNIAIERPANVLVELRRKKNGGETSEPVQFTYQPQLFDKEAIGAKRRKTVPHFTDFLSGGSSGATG
The description is as above. To be noted: dsDNA, one strand shown.
For “CCGATTAACATCAGGCAAATCCCTGATGTTAATCGGGTCTTGATTCGCTTGACGCTGCTG”, the binding signal came to 2.27 z-score.
As to “CCGATTAACATCAGGAAAATACCTGATGTTAATCGGGTCTTGATTCGCTTGACGCTGCTG”, the binding signal was determined as 2.3 z-score.
On the same count and under the same terms, next, “CCGATTAACATCAGGGACCTCCCTGATGTTAATCGGGTCTTGATTCGCTTGACGCTGCTG”: 4.78 z-score; “CCGATTAACATCAGGGAAGCCCATGATGTTAATCGGGTCTTGATTCGCTTGACGCTGCTG”: 1.19 z-score.
Still for that read-out and setting: under “CCGATTAACATCAAGAAATTACCTGATGTTAATCGGGTCTTGATTCGCTTGACGCTGCTG” stands 2.74 z-score; under “CCGATTAACATCAGGAACGCCCCTGATGTTAATCGGGTCTTGATTCGCTTGACGCTGCTG”, 3.22 z-score; under “CCGATTAACATCAAGGGCATTCCTGATGTTAATCGGGTCTTGATTCGCTTGACGCTGCTG”, 1 z-score.
The same measure, in the same setting: under “CCGATTAACATCAGGAAATGCCCTGATGTTAATCGGGTCTTGATTCGCTTGACGCTGCTG” stands 3.05 z-score; under “CCGATTAACATCACGGAAGTCCCTGATGTTAATCGGGTCTTGATTCGCTTGACGCTGCTG”, 5.39 z-score; under “CCGATTAACATCAGGTAATCACCTGATGTTAATCGGGTCTTGATTCGCTTGACGCTGCTG”, 2.2 z-score.
Consider “CCGATTAACATCAGGACAGTCCCTGATGTTAATCGGGTCTTGATTCGCTTGACGCTGCTG”, for which the binding signal was 5.23 z-score.
Still for that read-out and setting: under “CCGATTAACATCAAGGAAAACCCTGATGTTAATCGGGTCTTGATTCGCTTGACGCTGCTG” stands 2.33 z-score; under “CCGATTAACATCAGGGATTCCACTGATGTTAATCGGGTCTTGATTCGCTTGACGCTGCTG”, 1.75 z-score.
For the sequence “CCGATTAACATCAGGGATTTACCTGATGTTAATCGGGTCTTGATTCGCTTGACGCTGCTG”, the binding signal stood at 5.65 z-score.
The same measure, in the same setting: under “CCGATTAACATCAAGGAATTACCTGATGTTAATCGGGTCTTGATTCGCTTGACGCTGCTG” stands 2.06 z-score; under “CCGATTAACATCAGGGTTTTCCATGATGTTAATCGGGTCTTGATTCGCTTGACGCTGCTG”, 2.18 z-score; under “CCGATTAACATCAGGGCAAACCCTGATGTTAATCGGGTCTTGATTCGCTTGACGCTGCTG”, 1.88 z-score.
“CCGATTAACATCAGGAGATACCCTGATGTTAATCGGGTCTTGATTCGCTTGACGCTGCTG”: the binding signal was determined as 3.44 z-score.
“CCGATTAACATCAAAATTCCACCTGATGTTAATCGGGTCTTGATTCGCTTGACGCTGCTG”: the binding signal was determined as 2.45 z-score.
Still for that read-out and setting: under “CCGATTAACATCAGGAAAAACCCTGATGTTAATCGGGTCTTGATTCGCTTGACGCTGCTG” stands 5.86 z-score; under “CCGATTAACATCAGGCAAGTCCCTGATGTTAATCGGGTCTTGATTCGCTTGACGCTGCTG”, 3.87 z-score.
“CCGATTAACATCAGGGAAGCACCTGATGTTAATCGGGTCTTGATTCGCTTGACGCTGCTG” registered a binding signal of 5.46 z-score.
On the same count and under the same terms, under “CCGATTAACATCAGGACTTTACCTGATGTTAATCGGGTCTTGATTCGCTTGACGCTGCTG” stands 3.27 z-score; under “CCGATTAACATCAGGATATACCCTGATGTTAATCGGGTCTTGATTCGCTTGACGCTGCTG”, 2.26 z-score; under “CCGATTAACATCAGGAAGACCCCTGATGTTAATCGGGTCTTGATTCGCTTGACGCTGCTG”, 3.08 z-score.
Same read-out and setting: next, “CCGATTAACATCAAGGGCTTCCCTGATGTTAATCGGGTCTTGATTCGCTTGACGCTGCTG”: 1.82 z-score; “CCGATTAACATCAGGTACTTCCATGATGTTAATCGGGTCTTGATTCGCTTGACGCTGCTG”: 2.6 z-score; “CCGATTAACATCAACAAAGTCCCTGATGTTAATCGGGTCTTGATTCGCTTGACGCTGCTG”: 5.37 z-score.
Turning to “CCGATTAACATCAGAAATTTACCTGATGTTAATCGGGTCTTGATTCGCTTGACGCTGCTG”, the binding signal worked out at 2.05 z-score.
With “CCGATTAACATCAGGGCATTACCTGATGTTAATCGGGTCTTGATTCGCTTGACGCTGCTG”, the binding signal amounted to 1.87 z-score.
Sequence “CCGATTAACATCAAGGGAAGCCCTGATGTTAATCGGGTCTTGATTCGCTTGACGCTGCTG” showed a binding signal of 1.83 z-score.
For the sequence “CCGATTAACATCAGGAATCACCCTGATGTTAATCGGGTCTTGATTCGCTTGACGCTGCTG”, the binding signal was 2.05 z-score.
Same read-out and setting: next, “CCGATTAACATCAAAAAATACCATGATGTTAATCGGGTCTTGATTCGCTTGACGCTGCTG”: 1.58 z-score; “CCGATTAACATCAAGGGGGTCCCTGATGTTAATCGGGTCTTGATTCGCTTGACGCTGCTG”: 3.29 z-score.
Take “CCGATTAACATCAGGGAGTTCCATGATGTTAATCGGGTCTTGATTCGCTTGACGCTGCTG”: the binding signal was determined as 3.31 z-score.
On the same count and under the same terms, next, “CCGATTAACATCATGAAGACCCCTGATGTTAATCGGGTCTTGATTCGCTTGACGCTGCTG”: 1.18 z-score.
“CCGATTAACATCAGGGACCGCCCTGATGTTAATCGGGTCTTGATTCGCTTGACGCTGCTG” came in with a binding signal of 3.55 z-score.
Sequence “CCGATTAACATCACGGGTTTTTCTGATGTTAATCGGGTCTTGATTCGCTTGACGCTGCTG” came in with a binding signal of 3.76 z-score.
In turn, “CCGATTAACATCAGGAAGTCCCATGATGTTAATCGGGTCTTGATTCGCTTGACGCTGCTG” yielded a binding signal of 5.32 z-score.
In the case of “CCGATTAACATCAGGCGAGTCCCTGATGTTAATCGGGTCTTGATTCGCTTGACGCTGCTG”, the binding signal is 3.12 z-score.
